Out of some 1,100 compounds screened, about 860 (78%) were called active. Another 19% or so got no clear call; they are omitted. Calls come from the whole dose curve; as a rule, active = well fitted activation curve with a large enough effect; inconclusive = small, poorly fitted or top-dose-only effect; inactive = flat fitted curve, though single readings scatter. So high a share suggests a set chosen from earlier hits. Some of the results follow.

Our source for the Potency values is PubChem BioAssay AID651593 (National Center for Advancing Translational Sciences (NCATS), 2012).
Potency is the fitted concentration of half-maximal effect.

The test can be described thus: qHTS of Nrf2 Activators: Hit Validation in Primary Assay. Note: nearly all actives have a fitted effect of over 70% in size. The note with it: Nrf2/ARE reporter cell assay; Potency: activation; series mostly up to 46.1 µM. A digest of the protocol: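 AREc32 cells stably carrying an ARE-driven firefly luciferase, plated overnight, then exposed 24 h at 37 °C to compounds at several concentrations. ARE activation read as luminescence with Steady-Glo after 30 min at room temperature.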
In general terms: qHTS replaces the single test concentration by a dilution series.
Turning to `Nc1c(C(=O)Nc2ccccc2Br)sc2nc(-c3cccs3)ccc12`, the Potency is 14.6 µM (active).

As to `O=[N+]([O-])c1ccc(NN=Cc2ccco2)nc1`, the Potency is 0.731 µM (active). For `CSc1nnc(-c2ccco2)c(-c2ccco2)n1`, the Potency was 11.6 µM (active). Consider `Cc1c(=O)n(OCc2ccc(Cl)cc2)c2ccccc2[n+]1[O-]`, for which the Potency was 1.64 µM (active).

Regarding `COC(=O)c1sccc1NC(=O)c1ccc(OC)c(OC)c1`, the Potency was 4.61 µM (active). Take `O=C1c2cccc3cccc(c23)C(=O)N1Cc1ccco1`: the Potency is 5.17 µM (active). The same measure for `O=C(CN1CCS(=O)(=O)CC1)N/N=C/c1cccc(C(F)(F)F)c1`: 2.31 µM (active); for `CC(C)(C)/C(O)=C/c1nc2cc(Cl)ccc2oc1=O`: 13 µM (active). The same measure for `O=C(NCCc1c[nH]c2ccccc12)c1ccc([N+](=O)[O-])o1`: 5.17 µM (active).

For `CN1CCN(C(=O)CCN2C(=O)/C(=C/c3cccc(Br)c3)SC2=S)CC1`, the Potency was 5.17 µM (active). In the case of `COc1cccc(C(=O)Oc2ccccc2/C=C\C(=O)c2cc3ccccc3o2)c1`, the Potency was 3.66 µM (active). Take `CSc1ccccc1NC(=O)COC(=O)/C=C/c1ccco1`: the Potency was 1.16 µM (active). To `COC(=O)c1sccc1NC(=O)Nc1ccc(Cl)c(Cl)c1` belongs 14.6 µM (active); to `O=C(CSc1nnc2c(n1)[nH]c1ccccc12)NCc1ccco1`, 20.6 µM (active); to `FC(F)(F)c1ccccc1Cc1c(-c2ccccc2)nc2c3ccccc3ccn12`, 14.6 µM (active). For the compound `Fc1ccccc1-c1nc(-c2ccc(Cl)cc2)no1`, the Potency was 3.26 µM (active).

On to `NS(=O)(=O)c1ccc(Sc2nc3ccccc3s2)c([N+](=O)[O-])c1`, for which the Potency was 16.4 µM (active). The same measure for `CCc1nc(Nc2cccc(F)c2)c2oc3ccccc3c2n1`: 2.91 µM (active); for `N#CC(=C1C=CC(=NO)C(Cl)=C1)c1ccccc1`: 5.17 µM (active). The same measure for `Cc1nc2nc(-c3ccccc3)nn2c(C)c1Cl`: 4.11 µM (active); for `C(=N/n1c2ccccc2c2ccccc21)/c1ccco1`: 2.31 µM (active); for `N#Cc1cnc2cc(-c3ccccc3)nn2c1N`: 6.51 µM (active). As to `NC(=O)c1oc2ccccc2c1NC(=O)c1ccco1`, the Potency is 2.31 µM (active). For `COc1ccc(Cl)cc1NC(=O)c1ccco1`, the Potency is 4.61 µM (active). On to `COc1ccccc1NC(=O)c1cnc(SCC(=O)NCCc2ccccc2)n(C)c1=O`, for which the Potency is 3.66 µM (active).

In the case of `Cc1sc2ncnc(SCc3ccco3)c2c1C`, the Potency is 2.91 µM (active). The same measure for `O=C(CSc1ccc(-c2ccco2)nn1)N1CCCCCC1`: 0.517 µM (active); for `N=c1oc2ccccc2cc1-c1nc(-c2ccccc2)cs1`: 3.66 µM (active). For the compound `Cn1ccsc1=NC(=O)c1ccc([N+](=O)[O-])o1`, the Potency was 5.17 µM (active).

Regarding `O=C(Nc1ncc2c(n1)-c1ccccc1CC2)c1cccs1`, the Potency is 2.31 µM (active). Consider `Cc1ccc(N=C/C(C(=O)C(F)(F)F)=C(\O)c2ccco2)cc1Cl`, for which the Potency is 7.31 µM (active). Turning to `N#Cc1c(-c2ccco2)cc(-c2ccc(F)cc2)nc1N`, the Potency was 2.31 µM (active).
